Molecules are shown by their SMILES. The panel holds about 79,000 compounds, 15% with a hit somewhere; the sample as a whole holds those more often. Unmarked numbers belong to inactive results. Calls of active or inactive are those of the source. Rule as the data show it: active = growth inhibition above about 70%; inactive = the rest. *1 amine or outer side, *2 acyl side, *3 side chain or, on linkers, in order; H or OH if unused. Where a SMILES comes first, the peptide text is derived from it. Bridges are numbered along the chain shown (N, C = ends). Roman numbers before positions name the chains, in order. [ ]: non-standard residue; d: D form. Actinocin(1to9) = Cc1c2oc3c(C)ccc(C(=O)[*:2])c3nc-2c(C(=O)[*:1])c(N)c1=O; NMeV = CN[CH](C(=O)O)C(C)C; Aze = O=C(O)[CH]1CCN1; Sar = CNCC(=O)O

These results are taken from PubChem BioAssay (NCI).

A short description of assay [1]: NCI Yeast Anticancer Drug Screen. Data for the rad50 strain (AID 155).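 Also: 0% = growth of vehicle-only cultures of the same strain.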 To be noted: S. cerevisiae rad50 strain growth inhibition; at 50.0 µM; stronger effect = higher value. The method, boiled down: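 Readout: growth inhibition relative to vehicle-treated cultures. Compound exposure was carried out in a genetically defined yeast strain deficient in DNA damage repair.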
Assay [2] is described as follows: NCI Yeast Anticancer Drug Screen. Data for the mec2-1 strain (AID 157). To be noted: S. cerevisiae mec2-1 strain, at 50.0 µM, stronger effect = higher value. Summed up:
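Strain: mec2-1 (DNA repair/cell cycle alteration). Compound exposure, then growth measured; inhibition expressed relative to vehicle.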

Assay [3] can be described thus: NCI Yeast Anticancer Drug Screen. Data for the sgs1 mgt1 strain (AID 161).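 Also: 0% = growth of cultures given vehicle only.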 To be noted: S. cerevisiae sgs1 mgt1 strain, at 50.0 µM, stronger effect = higher value. Summed up: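 Genetically altered yeast, compound exposure, growth inhibition relative to vehicle.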
A short description of assay [4]: NCI Yeast Anticancer Drug Screen. Data for the cln2 rad14 strain (AID 165).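 Also: 0% = growth equal to vehicle treated cultures.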 As to conditions: S. cerevisiae cln2 rad14 strain, at 50.0 µM, stronger effect = higher value. Summed up:
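Compounds are applied to the cln2 rad14 yeast strain, and growth is then compared with that of vehicle-treated cultures to give inhibition.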

Assay [5] can be described thus: NCI Yeast Anticancer Drug Screen. Data for the bub3 strain (AID 167). As to conditions: S. cerevisiae bub3 mutant strain, at 50.0 µM, stronger effect = higher value. The method, boiled down: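 Readout: yeast growth inhibition, expressed relative to vehicle-only wells. The test organism is a mutant strain from a panel with lesions in DNA repair or checkpoint genes.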
A short description of assay [6]: NCI Yeast Anticancer Drug Screen. Data for the mlh1 rad18 strain (AID 175). As to conditions: S. cerevisiae mlh1 rad18 strain growth inhibition; at 50.0 µM; stronger effect = higher value. Summed up: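 Read-out is yeast growth inhibition, calculated against vehicle-only controls. The compound was applied to a strain engineered with DNA damage repair alterations.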

`Cc1cc(=O)c2c(=O)n(-c3ccccc3)[nH]c2[nH]1`: the growth inhibition in assay [1] was -34.7%; in assay [2] it was -13.1%; in assay [3] it was -11.2%; in assay [4] it was -27.2%; in assay [5], -13.4%; in assay [6] it was -6.35%.
For the compound `Cc1ccc(S(=O)(=O)OC2C3OC(C)(C)OC3OC2C(c2cc(O)c3c(c2O)C(=O)c2ccccc2C3=O)c2cc(O)c3c(c2O)C(=O)c2ccccc2C3=O)cc1` (stereo unspecified), the growth inhibition was -35.5% in assay [1]; -25.6% in assay [2]; -11.6% in assay [3]; -5% in assay [4]; -8.2% in assay [5]; -25.1% in assay [6].
For the compound `O=CNNC(=O)CN1C(=O)c2ccccc2C1=O`, the growth inhibition in assay [1] is 3.3%; in assay [2], -0.45%; in assay [3], 3.4%; in assay [4], 17.8%; in assay [5], -3.35%; in assay [6], -6.65%.
For the compound `O=[N+]([O-])c1ccc(Cl)c(OCCBr)c1`, the growth inhibition in assay [1] was 0%; in assay [2] it was 3.15%; in assay [3], -2.05%; in assay [4] it was 1.15%; in assay [5] it was 31.9%; in assay [6], 9%.
Consider `CO[C@@H]1C=C[C@@]23c4cc5c(cc4CN(C[C@@H]2O)[C@H]3C1)OCO5`, for which the growth inhibition in assay [1] is 3.95%; in assay [2], -26.1%; in assay [3], -11.9%; in assay [4], 14.8%; in assay [5], -16.1%; in assay [6] it was -59.4%.
For the compound `CCCCC/C(=N\NC(N)=O)C1=CCCCC1`, the growth inhibition in assay [1] was 13.1%; in assay [2] it was 7.6%; in assay [3] it was -9.6%; in assay [4], -19.9%; in assay [5] it was -25.4%; in assay [6], 18.4%.
In the case of `CC(=O)Nc1nc(C)c(S(=O)(=O)Cl)s1`, the growth inhibition in assay [1] is 27.5%; in assay [2], 10.4%; in assay [3], 33%; in assay [4], 23.2%; in assay [5], 14.8%; in assay [6] it was 19.6%.
Take `COc1cccc(OC)c1C`: the growth inhibition in assay [1] is 15.1%; in assay [2] it was -11.1%; in assay [3], -10.6%; in assay [4], 14.6%; in assay [5], -4.25%; in assay [6], 16.6%.
Consider `Nc1ccc(C(=O)c2ccccc2)cc1`, for which the growth inhibition in assay [1] was 33.2%; in assay [2], 13.9%; in assay [3], 25.4%; in assay [4], -8.55%; in assay [5] it was -1.55%; in assay [6], 4.9%.
For the compound `NC(=O)C(N)C(N)=NCc1ccccc1` (stereo unspecified), the growth inhibition was 10% in assay [1]; 1.35% in assay [2]; 4.15% in assay [3]; -7.25% in assay [4]; -2.3% in assay [5]; 13.5% in assay [6].
Regarding `CC(C)(C)OC(=O)N1CCCC1=O`, the growth inhibition is 9.65% in assay [1]; 13% in assay [2]; 24.8% in assay [3]; 22.3% in assay [4]; 8.05% in assay [5]; 28.5% in assay [6].
`O=C1c2ccccc2C(=O)N1CCNc1ccccc1[N+](=O)[O-]`: the growth inhibition in assay [1] was -9.25%; in assay [2] it was -12.2%; in assay [3], 7%; in assay [4] it was -22.9%; in assay [5], 6.5%; in assay [6], -19.2%.
Turning to `Cc1ccc(NC2=CC(=O)C(=O)c3ccccc32)cc1C`, the growth inhibition in assay [1] was 35%; in assay [2] it was 13.1%; in assay [3], 19.4%; in assay [4], 11.4%; in assay [5], 34%; in assay [6] it was 26.5%.
Regarding `c1ccc(C(N=NC(c2ccccc2)c2ccccc2)c2ccccc2)cc1`, the growth inhibition is 4.4% in assay [1]; -10.3% in assay [2]; 3.75% in assay [3]; -18.3% in assay [4]; -21.8% in assay [5]; 16.8% in assay [6].
Consider `Nc1nnnn1NC(=O)c1ccccc1`, for which the growth inhibition in assay [1] was -2.1%; in assay [2], -6.8%; in assay [3] it was -5.35%; in assay [4], -11.5%; in assay [5] it was -6%; in assay [6] it was -11.3%.
Regarding `CCN(CC)CC1c2ccccc2C(CNc2ccccc2)N1C` (stereo unspecified), the growth inhibition in assay [1] was 4.5%; in assay [2], 29.4%; in assay [3], -10.1%; in assay [4], 14.2%; in assay [5], 5.65%; in assay [6] it was 7.65%.
With `CN(C)CCN(C)CC(C)(C)C(=O)/C=C/c1ccccc1`, the growth inhibition in assay [1] is -26%; in assay [2], 2.55%; in assay [3], -21.6%; in assay [4] it was -5.95%; in assay [5], -7.15%; in assay [6] it was -15.4%.
For `CC1(C)CN2C(c3ccccc3)=NN(c3ccccc3)C2(C)C1` (stereo unspecified), the growth inhibition in assay [1] was -5.85%; in assay [2], -18.4%; in assay [3] it was 20.9%; in assay [4], -23.1%; in assay [5] it was 50.4%; in assay [6], 6.15%.
Regarding `Cc1cccc(C(C)C)c1NC(=O)C(=O)CC(=O)c1sc(Nc2ccccc2Cl)nc1C`, the growth inhibition was -40% in assay [1]; -8.5% in assay [2]; -0.45% in assay [3]; -14.6% in assay [4]; -30.1% in assay [5]; 1.15% in assay [6].
For the compound `COc1ccc(/C(C)=N/OC(=O)c2sc3ccccc3c2Cl)cc1CN1CCOCC1`, the growth inhibition in assay [1] is -17.9%; in assay [2] it was -23.9%; in assay [3] it was -25.4%; in assay [4], -2.05%; in assay [5] it was -28.9%; in assay [6], -21.6%.
With `c1ccc(C2=C([P+](c3ccccc3)(c3ccccc3)c3ccccc3)CCO2)cc1`, the growth inhibition in assay [1] was 99% (active); in assay [2] it was 99.1% (active); in assay [3] it was 98.7% (active); in assay [4], 98.2% (active); in assay [5] it was 98.3% (active); in assay [6], 98.8% (active).
Regarding `Cc1ccc(S(=O)(=O)Oc2nc3nc4ccccc4nc3nc2OS(=O)(=O)c2ccc(C)cc2)cc1`, the growth inhibition in assay [1] was -3.5%; in assay [2], -2%; in assay [3], 3.7%; in assay [4], -10.5%; in assay [5] it was 3.5%; in assay [6], -3.95%.
Turning to `CC(O)(C(=O)O)C(NC(=O)c1ccccc1)C(=O)O` (stereo unspecified), the growth inhibition in assay [1] is 12.2%; in assay [2] it was 6.2%; in assay [3], -2.5%; in assay [4] it was 6.3%; in assay [5], 11.1%; in assay [6] it was 2.45%.
`COc1cc(C2c3cc4c(cc3OC3(OC)COC(=O)C23)OCO4)cc(OC)c1OC` (stereo unspecified): the growth inhibition in assay [1] is 0.4%; in assay [2], 13.4%; in assay [3] it was 4.9%; in assay [4], -13.9%; in assay [5], -21.1%; in assay [6] it was -21.4%.
As for `CC1=CC(=O)N2[C@H](OC[C@@H]2C(C)C)O1`, the growth inhibition in assay [1] is 6.4%; in assay [2], -2.35%; in assay [3] it was 2.15%; in assay [4], 14.7%; in assay [5] it was -20.2%; in assay [6], 9.5%.
As to `CSc1nc2c(cnn2C)c(=O)[nH]1`, the growth inhibition was 14.7% in assay [1]; -1.95% in assay [2]; 3.3% in assay [3]; -4.55% in assay [4]; 10.5% in assay [5]; 24.6% in assay [6].
Consider `COc1ccccc1/C=C1\C(=O)N(C(=O)Cc2ccccc2)N=C1C`, for which the growth inhibition in assay [1] was -4.4%; in assay [2], -8.15%; in assay [3], -54.2%; in assay [4], -10.8%; in assay [5], -3.85%; in assay [6] it was -25.4%.
With `Cc1nc(Cc2n[nH]c(C)n2)n[nH]1`, the growth inhibition in assay [1] is 14.4%; in assay [2], -6.65%; in assay [3], 11.9%; in assay [4], 15.2%; in assay [5], 3.4%; in assay [6], 14.3%.
With `Cc1c2oc3c(C)ccc(C(=O)NC4C(=O)NC(C(C)C)C(=O)N5CCCC5C(=O)N(C)CC(=O)N(C)C(C(C)C)C(=O)OC4C)c3nc-2c(C(=O)NC2C(=O)NC(C(C)C)C(=O)N3CCC3C(=O)N(C)CC(=O)N(C)C(C(C)C)C(=O)OC2C)c(N)c1=O` (stereo unspecified) (I: TV[Aze][Sar][NMeV] / II: TVP[Sar][NMeV]; ester I:1-I:C, II:1-II:C; linker I:N-II:N via Actinocin(1to9); configuration not given here), the growth inhibition was 90.3% (active) in assay [1]; 92.2% (active) in assay [2]; 92.5% (active) in assay [3]; 86.8% (active) in assay [4]; 89% (active) in assay [5]; 90% (active) in assay [6].
Turning to `O=C(NCc1ccco1)Nc1ccccc1`, the growth inhibition in assay [1] is -5.8%; in assay [2] it was -21.2%; in assay [3], -11.7%; in assay [4], -36%; in assay [5] it was 7.1%; in assay [6] it was -7.55%.
As for `N#Cc1c(-c2ccccc2)c(C#N)c(=S)n(C2OCC(O)C(O)C2O)c1N` (stereo unspecified), the growth inhibition in assay [1] is -23.6%; in assay [2] it was -2.2%; in assay [3], -10%; in assay [4], -38.5%; in assay [5] it was 3.05%; in assay [6], -15.1%.
Take `CC1CCP(=O)(c2ccccc2)CC1` (stereo unspecified): the growth inhibition in assay [1] is 8.5%; in assay [2] it was -10.8%; in assay [3] it was -7.15%; in assay [4], 6.9%; in assay [5] it was -7.3%; in assay [6], -35.2%.
As to `COc1cc(C=Nc2ccc3c(c2)OCO3)ccc1OC(=O)c1ccccc1`, the growth inhibition in assay [1] is 5.3%; in assay [2], 7.6%; in assay [3] it was 8.35%; in assay [4] it was 8.25%; in assay [5], 12.9%; in assay [6], -5.5%.
As to `Oc1cc(O)c(Cl)cc1Cl`, the growth inhibition in assay [1] was 15.4%; in assay [2], -4.25%; in assay [3], -22.8%; in assay [4], -2.95%; in assay [5], -12.3%; in assay [6] it was 23.3%.
As for `O=C(Nc1ccccc1-c1nn(CO)c(=S)n(CO)c1=O)C(F)(F)F`, the growth inhibition in assay [1] was 40.2%; in assay [2], 23.9%; in assay [3] it was 43.2%; in assay [4] it was 12.6%; in assay [5] it was -22.6%; in assay [6], 20.2%.
Take `O=C(CN=Cc1ccccc1O)NCc1ccccn1`: the growth inhibition in assay [1] was -10.7%; in assay [2], -5.9%; in assay [3], 10.7%; in assay [4], 10.1%; in assay [5], -21.9%; in assay [6], 21.3%.
